Test results taken from PubChem BioAssay (Tox21).
Values joined by “and” are separate entries in the source; they are usually repeats but may differ in a detail not shown here. Identical values can stand only once. Results filed as inconclusive are left out. Where a structure was tested more than once in an assay, its records may differ in their call. Active and inactive are the calls of the source. The call rests on the fitted dose curve; in most records, active means well fitted curve in the direction sought with a large enough effect in the repeat runs; inconclusive means weak or mixed curves; inactive means no such curve, though single readings can be large; an effect the other way counts as inactive or inconclusive.

Biological target: Androgen receptor (Homo sapiens) (UniProt P10275)
Sequence (P10275 whole entry, looked up): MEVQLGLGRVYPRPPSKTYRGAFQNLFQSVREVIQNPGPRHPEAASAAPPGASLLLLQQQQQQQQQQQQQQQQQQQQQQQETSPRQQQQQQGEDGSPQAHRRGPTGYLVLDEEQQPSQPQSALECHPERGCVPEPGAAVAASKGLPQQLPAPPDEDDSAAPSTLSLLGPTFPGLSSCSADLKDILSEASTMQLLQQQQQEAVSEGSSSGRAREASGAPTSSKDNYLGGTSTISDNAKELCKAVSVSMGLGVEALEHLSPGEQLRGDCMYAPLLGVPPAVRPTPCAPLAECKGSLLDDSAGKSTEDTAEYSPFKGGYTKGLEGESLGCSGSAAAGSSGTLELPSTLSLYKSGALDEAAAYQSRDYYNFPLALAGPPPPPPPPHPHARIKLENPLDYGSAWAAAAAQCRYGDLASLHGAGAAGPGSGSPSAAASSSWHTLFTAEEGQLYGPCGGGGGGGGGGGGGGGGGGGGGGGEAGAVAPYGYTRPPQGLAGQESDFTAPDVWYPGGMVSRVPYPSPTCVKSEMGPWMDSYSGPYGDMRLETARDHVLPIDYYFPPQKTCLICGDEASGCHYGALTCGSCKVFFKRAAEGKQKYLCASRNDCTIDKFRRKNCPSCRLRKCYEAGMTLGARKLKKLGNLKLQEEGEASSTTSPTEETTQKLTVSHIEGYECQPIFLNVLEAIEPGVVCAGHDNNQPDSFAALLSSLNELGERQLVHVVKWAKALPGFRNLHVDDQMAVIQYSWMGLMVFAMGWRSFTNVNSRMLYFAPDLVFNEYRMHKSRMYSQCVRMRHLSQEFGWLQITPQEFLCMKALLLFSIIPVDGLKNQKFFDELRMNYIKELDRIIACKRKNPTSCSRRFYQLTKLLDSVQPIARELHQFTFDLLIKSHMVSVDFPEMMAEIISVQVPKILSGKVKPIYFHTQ
Experiment: qHTS assay to identify small molecule agonists of the androgen receptor (AR) signaling pathway using the MDA cell line (AID 743040; further: nearly all actives have a fitted effect of over 20% in size)
Conditions: MDA-kb2 AR-luc cells, MMTV luciferase, 16 h, stronger effect = higher value; series mostly up to 70.3 µM; activity change: at the top concentration
Outline: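 Luciferase agonist assay: 16 h compound exposure at 37C without CO2 in MDA-kb2 AR-luc cells, whose MMTV promoter responds to both AR and GR. Luminescence measured after 30 min room-temperature incubation with ONE-Glo.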
On the % scale 0 is the no-effect control and ±100 the full control effect.

Compound | activity change | outcome
CCCCCCC[CH2][Sn]([Cl])([Cl])[CH2]CCCCCCC | -5.98% (inactive) | 
CN(C)C(=S)SSC(=S)N(C)C |  | inactive
Oc1cc(Cl)c(Cl)c(Cl)c1Cl | -11.2% (inactive) | 
O=NN(CCO)CCO | 0.98% (inactive) | 
C=CC(=O)[O][Sn]([CH2]CCC)([CH2]CCC)[CH2]CCC | -0.94% (inactive) | 
[Cl][Hg][c]1ccccc1 | -11.2% (inactive) | 
CCNS(=O)(=O)C(F)(F)C(F)(F)C(F)(F)C(F)(F)C(F)(F)C(F)(F)C(F)(F)C(F)(F)F | 1.48% (inactive) | 
CCOP(=O)(OCC)Oc1nc(Cl)c(Cl)cc1Cl | 5.59% (inactive) | 

Test system: not listed separately
Experiment: qHTS assay to identify small molecule antagonists of the androgen receptor (AR) signaling pathway using the MDA cell line - cell viability counter screen (AID 743041; further: nearly all actives have a fitted effect of over 45% in size; further: potency means the concentration at half of the fitted maximal effect)
Conditions: MDA-kb2 viability, CellTiter-Fluor, 16 h, cells co-treated with R1881 androgen agonist; series mostly up to 70.3 µM; viability change, negative = cytotoxic: at the top concentration
Outline: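 Viability read by CellTiter-Fluor fluorescence in the same wells as the antagonist screen, added after 15.5 h of a 16 h, 37C exposure. Human breast carcinoma MDA-kb2 AR-luc cells, compounds co-dosed with agonist R1881.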

Compound | viability change, negative = cytotoxic | Potency
O=c1c2ccccc2c(=O)c2c1cc(Cl)c1[nH]c3c([nH]c12)c(Cl)cc1c(=O)c2ccccc2c(=O)c13 | 4.94% (inactive) | 
CCN(CC)CCN1C(=O)CN=C(c2ccccc2F)c2cc(Cl)ccc21 | -19% (inactive) | 
CNC(=O)O/N=C(\C)C(C)S(C)(=O)=O (centres undefined) | -8.03% [at 920 µM] (inactive) | 
CCCCCCC[CH2][Sn]([Cl])([Cl])[CH2]CCCCCCC | 7.12% (inactive) | 
CN(C)C(=S)SSC(=S)N(C)C |  | 393 nM (active) and 269 nM (active) and 154 nM (active)
Nc1nc(N)nc(Cl)n1 | 1.47% (inactive) | 
O=[N+]([O-])c1ccc(Cl)c(Cl)c1Cl | -4.26% (inactive) | 
Cc1cccc(Cc2cnc[nH]2)c1C | -29.4% (inactive) | 
O=NN(CCO)CCO | -2.25% (inactive) | 
C=CC(=O)[O][Sn]([CH2]CCC)([CH2]CCC)[CH2]CCC |  | 2.17 µM (active)
CSSC | 7.74% [at 95 µM] (inactive) | 
CCC[CH2][Sn]([CH2]CCC)([CH2]CCC)[CH2]CCC |  | 61.1 µM (active)
CCCCON=O | 0.762% [at 95 µM] (inactive) | 
CNC(=O)Oc1cc(C)cc(C(C)C)c1 | 2.27% (inactive) | 
CCc1cccc(C)c1N(C(=O)CCl)[C@@H](C)COC | 22.2% (inactive) | 
NC(=O)C(Cl)Cl | 4.59% (inactive) | 
CN1C(=O)[C@@H](NC(=O)c2cc3ccccc3[nH]2)N=C(c2ccccc2)c2ccccc21 | -2.8% (inactive) | 

Compound | viability change, negative = cytotoxic | Potency
O=C(N[C@@H]1N=C(c2ccccc2F)c2cccc3c2N(CC3)C1=O)c1cc2ccccc2[nH]1 | -7.64% (inactive) | 
CCCCc1ccccc1 | 2.11% (inactive) | 
Clc1ccc(C(Cl)(Cl)Cl)cc1Cl | -7.69% (inactive) | 
CCn1cc[n+](C)c1 (tested in a mixture with another compound) | 3.66% (inactive) | 
CNC(=O)CSP(=O)(OC)OC | -0.776% (inactive) | 
[Cl][Hg][c]1ccccc1 |  | 3.44 µM (active)
ClCBr | 7.11% [at 95 µM] (inactive) | 
Cc1ccc2cc3c(ccc4ccccc43)c3c2c1CC3 | -0.798% (inactive) | 
CSC(C)(C)/C=N/O | 4.68% (inactive) | 
CCNS(=O)(=O)C(F)(F)C(F)(F)C(F)(F)C(F)(F)C(F)(F)C(F)(F)C(F)(F)C(F)(F)F | 2.84% (inactive) | 
CCOP(=S)(NC(C)C)Oc1ccccc1C(=O)OC(C)C (centres undefined) |  | 61.1 µM (active)
CC(Cl)CCl (centres undefined) | -0.305% (inactive) | 
CCOP(=O)(OCC)Oc1nc(Cl)c(Cl)cc1Cl | -18.6% (inactive) | 
CNC(C)(C)Cc1ccccc1 | 4.27% [at 32.5 µM] (inactive) | 
C[N+]1(C)[C@@H]2CC[C@H]1CC(OC(=O)C(CO)c1ccccc1)C2 (some centres undefined) |  | inactive
Cc1cnc2c(C(=O)O)c(Cl)ccc2c1 | 9.26% (inactive) | 

Biological target: Androgen receptor (Homo sapiens) (UniProt P10275)
Experiment: qHTS assay to identify small molecule antagonists of the androgen receptor (AR) signaling pathway using the MDA cell line (AID 743042; further: nearly all actives have a fitted effect of over 55% in size; further: potency means the concentration at half of the fitted maximal effect)
Conditions: MDA-kb2 AR-luc, MMTV luciferase, R1881 antagonist, 16 h; series mostly up to 70.3 µM; activity change, negative = inhibition: at the top concentration
Outline: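 Antagonist mode: compounds plus R1881 agonist added to MDA-kb2 AR-luc cells, incubated 16 h at 37C. Luciferase reporter luminescence quantified, with multiplexed CellTiter-Fluor readout for cell viability.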

Compound | activity change, negative = inhibition | Potency
CCCCCCC[CH2][Sn]([Cl])([Cl])[CH2]CCCCCCC | 2.27% (inactive) | 
CN(C)C(=S)SSC(=S)N(C)C |  | inactive and 170 nM (active) and 61.1 nM (active)
Oc1cc(Cl)c(Cl)c(Cl)c1Cl |  | 59.7 µM (active)
O=NN(CCO)CCO | 3.37% (inactive) | 
C=CC(=O)[O][Sn]([CH2]CCC)([CH2]CCC)[CH2]CCC |  | 1.72 µM (active)
[Cl][Hg][c]1ccccc1 |  | 0.969 µM (active)
CCNS(=O)(=O)C(F)(F)C(F)(F)C(F)(F)C(F)(F)C(F)(F)C(F)(F)C(F)(F)C(F)(F)F | 1.57% (inactive) | 
CCOP(=O)(OCC)Oc1nc(Cl)c(Cl)cc1Cl | -23.7% (inactive) | 
